From PubChem BioAssay
UCHL1 block – blocks human UCHL1 ubiquitin-rhodamine cleavage; purified UCHL1, Ub-rhodamine cleavage fluorescence; inhibition, % at 20 µM; 47,000 compounds, 0.2% hits; AID 1645859
USP10 block – inhibitors of human USP10 deubiquitinase; Q14694; inhibition, % at 20 µM; purified USP10, Ub-rhodamine fluorescence, 60 min; 47,000 compounds, 1.1% hits
USP7 block – blocks human USP7 ubiquitin-rhodamine cleavage. purified USP7, Ub-rhodamine cleavage fluorescence. inhibition, % at 20 µM. 47,000 compounds, 0.3% hits. AID 1645854
USP8 block – inhibitors of human USP8 deubiquitinase | AID 1645853 | purified USP8, Ub-rhodamine cleavage fluorescence, 30 min | 47,000 compounds, 4.2% hits | inhibition, % at 20 µM | P40818
The depositor's hits bear a star. Compounds with a hit are over-represented: about 4.6% of the library has one in this group of screens. No stated cut-off is given here; in the data, active means inhibition above about 30%; inactive means the rest.

SMILES	UCHL1 block	USP10 block	USP7 block	USP8 block
COc1ccc(CNc2ccc(-c3ccccc3)nn2)cc1	0	8	6	3
O=C(NCc1ccc(Cl)cc1)Nc1cccc2ccccc12	4	4	5	95*
Cn1nc(Cl)c(Cl)c1Oc1ccc(S(=O)(=O)Nc2ccc(Oc3ccc(C(F)(F)F)cn3)c(Cl)c2)cc1	8	69*	25	16
COc1ccc(CC(=O)Nc2cc(F)c3nc(N4CCOCC4)ccc3c2)cc1	-3	3	1	49*
CC(C)N1C[C@@H]2C[C@H](NC(=O)Nc3ccccc3)CN2Cc2ccccc21	-16	-5	-16	-43
COc1cccc(OCC(O)CNc2ccc(Cl)cc2)c1 (stereo not drawn)	2	3	-80	37*
O=C(NCCc1ccccc1)c1nnn(-c2ccccc2)n1	0	0	2	5
COc1ccc(C(=O)Nc2c(C(=O)N3CCN(C)CC3)oc3ccccc23)cc1	0	2	-5	1
CN1CCN(c2ccc3nnc(CCC(=O)NCCc4c[nH]c5ccccc45)n3n2)CC1	-3	-5	0	8
O=C(Cc1cc(-c2ccc(F)cc2)on1)NCc1ccc(Cl)cc1	0	5	-3	11
Cc1ccc(OCC(=O)NCC(c2ccco2)N2CCCC2)cc1C (stereo not drawn)	-4	-8	-4	-13
O=C1CC(C(=O)Nc2ccccc2)N=C(N2CCN(c3ccccc3F)CC2)N1 (stereo not drawn)	4	6	6	24
O=C(COc1cccc(N2CCCC2=O)c1)Nc1ccc2c(c1)OCCO2	-3	0	0	-1
CC(C)=CCC/C(C)=C/CC/C(C)=C/COc1c(O)cc(C=O)c(C=O)c1O	92*	78*	93*	71*
CCN(CC)c1nc(F)c2c(c1F)S(=O)(=O)CCN2Cc1cccnc1	4	-6	-19	90*
Cn1c(CNC(=O)C2CCC2)nc2c1CN(S(=O)(=O)c1ccc(F)cc1)CC2	0	2	0	-10
Cc1cc(C)c(-n2nnnc2SCC(=O)c2cccc([N+](=O)[O-])c2)c(C)c1	5	7	5	15
NCc1ccc(C(=O)N2CCC3(CC2)C(=O)Nc2ccccc23)cc1	5	-1	-59	85*
CCc1ccc2c(c1)[C@]1(C(=O)N2)[C@@H]2C(=O)N(c3ccc(Cl)cc3Cl)C(=O)[C@@H]2[C@@H]2CCCN21	-154	-6	-152	-238
c1cncc(-c2cnc3sc(NCc4ccc5c(c4)OCO5)nn23)c1	3	30*	4	37*
O=S1(=O)CCN(Cc2ccccc2)c2c(F)nc(N3CCCCC3)c(F)c21	6	-1	-7	87*
O=C(NC1CCCCC1)c1cccn1Cc1noc(C2CC2)n1	-6	-1	-10	-7
Cc1ccc(-n2ccn3cc(-c4ccccc4C)nc3c2=O)cc1Cl	-1	5	2	12
CN(C)c1ccc(/C=N/NC(=O)c2ccc(Cl)cc2)cc1	1	14	10	51*
NS(=O)(=O)c1cc(C(=O)OCC(=O)Nc2ccc(N3CCOCC3)cc2)ccc1Cl	1	6	2	21
SMILES	UCHL1 block	USP10 block	USP7 block	USP8 block
O=C(O)CCCCCN1C(=O)CC(c2ccc(Cl)cc2)CC1=O	23	12	1	55*
O=C(c1cccc2ncccc12)N1CCN(c2ccnc3cc(Cl)ccc23)CC1	22	1	-1	48*
COCCN1CCS(=O)(=O)c2c(F)c(N3CCCC3)nc(F)c21	2	1	4	3
Cc1ccsc1C1CCCCCN1S(=O)(=O)c1ccccc1F (stereo not drawn)	3	7	6	32*
Cc1ccc(N2CCN(C3=NC(C(=O)Nc4ccccc4)CC(=O)N3)CC2)cc1 (stereo not drawn)	3	0	3	39*
COc1ccc(-n2nc(C)c3c2NC(=O)CC3C(=O)c2ccc3c(c2)OCO3)cc1 (stereo not drawn)	0	1	1	7
CC(C)C(NC(=O)COc1ccccc1)C(=O)N1CCc2[nH]c3ccccc3c2C1 (stereo not drawn)	-3	-4	-10	63*
COc1ccc(Cl)cc1NC(=O)CSc1ncnc2nc[nH]c12	6	47*	22	74*
O=C(NC1CCCc2ccccc21)c1cc(Cl)ccn1 (stereo not drawn)	0	-8	3	21
O=c1[nH]c2c(cc1CNCCc1ccccc1)c(-c1ccc(F)cc1)nn2-c1ccccc1	-5	1	8	66*
Fc1cc2c(c(CSc3nnc4ccccn34)c1)OC(c1ccccc1)OC2 (stereo not drawn)	4	9	-36	49*
Cc1cc2nc(N3CCCC(C)C3)c3ccccc3n2n1 (stereo not drawn)	0	0	-8	7
